Data on nine compounds can be found in PubChem BioAssay (NCATS).

Each structure is given as a SMILES string. Values without a mark were called inactive. Records with an inconclusive call do not appear. The source made the active and inactive calls. Unless noted, calls come from the whole dose curve; as a rule, active = well fitted curve in the direction sought with a large enough effect; inconclusive = small, poorly fitted or top-dose-only effect, or another doubt; inactive = no such curve, though single readings can be large; an effect the other way counts as inactive or inconclusive.

One assay relates to WaGa. Description: qHTS assay to identify novel small-molecules to repurpose for Merkel cell carcinoma treatment (AID 1296009). Note: % is set by controls: 0 for no effect and ±100 for the full control effect; nearly all actives have a fitted effect of over 60% in size. Particulars: MCC and control cell lines, CellTiter-Glo viability, 72 h; series mostly up to 46 µM. In a few lines:
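After compound transfer in DMSO, plates were kept 72 hr at 37 degree celsius. Luminescent ATP signal from CellTiter-Glo served as viability measure, normalized against DMSO and no-cell controls.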

For the next assay, the system named is C33A. Description: Primary qHTS to identify gynecologic anti-cancer compounds using libraries of approved drugs and bioactive compounds (AID 1345084). Note: % is set by controls: 0 for no effect and ±100 for the full control effect; nearly all actives have a fitted effect of over 55% in size. Particulars: Gynecologic cancer cell panel viability, ATPlite luminescence, 48 h; series mostly up to 57.5 µM. A digest of the protocol:
(§1)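 In this quantitative HTS, cell killing is estimated from loss of ATP-dependent luciferase light. Cells see five compound concentrations over a 48 h exposure.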

The next assay has as its system CAOV3. Described as above. Particulars: Gynecologic cancer cell panel viability, ATPlite luminescence, 48 h; series mostly up to 57.5 µM. A digest of the protocol:
as §1

The test system of another assay is CASKI. Described as above. To be noted: Gynecologic cancer cell panel viability, ATPlite luminescence, 48 h; series mostly up to 57.5 µM. In a few lines: as §1
Another assay deals with Es-2. Described as above. To be noted: Gynecologic cancer cell panel viability, ATPlite luminescence, 48 h; series mostly up to 57.5 µM. A digest of the protocol: as §1
The test system of a further assay is HeLa. Described as above. Particulars: Gynecologic cancer cell panel viability, ATPlite luminescence, 48 h; series mostly up to 57.5 µM. A digest of the protocol:
as §1

A further assay has as its system Hek293T. The description is as above. Particulars: Gynecologic cancer cell panel viability, ATPlite luminescence, 48 h, control line for the selectivity index; series mostly up to 57.5 µM. In a few lines:
as §1

For the next assay, the system named is JEG-3. The description is as above. Particulars: Gynecologic cancer cell panel viability, ATPlite luminescence, 48 h; series mostly up to 57.5 µM. In a few lines:
as §1

In another assay the test system is PA-1. The description is as above. Particulars: Gynecologic cancer cell panel viability, ATPlite luminescence, 48 h; series mostly up to 57.5 µM. In a few lines:
as §1

The next assay concerns SKOV3. The description is as above. Particulars: Gynecologic cancer cell panel viability, ATPlite luminescence, 48 h; series mostly up to 57.5 µM. A digest of the protocol: as §1
A further assay relates to Tov-21-G. The assay is described as above. Particulars: Gynecologic cancer cell panel viability, ATPlite luminescence, 48 h; series mostly up to 57.5 µM. In a few lines: as §1
For the next assay, the system named is Tov112D. The assay is described as above. To be noted: Gynecologic cancer cell panel viability, ATPlite luminescence, 48 h; series mostly up to 57.5 µM. In a few lines: as §1
Assay [1] in a line: Drug repurposing screens with cells derived from glioblastoma tumor samples (AID 1345199). For activity, negative = cell killing: % is set by controls: 0 for no effect and ±100 for the full control effect. For all read-outs here: nearly all actives have a fitted effect of over 40% in size. Note: potency is the fitted concentration of half-maximal effect. To be noted: GBM patient neurospheres viability, ATP luminescence, 48 h; for Potency: tumour line A. A digest of the protocol: (§2)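 Four patient lines of CD133+ GBM neurospheres were screened at several concentrations; hits were retested in those lines plus three slower-growing GBM lines, using 48-hour treatment and ATP-based viability.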

For the next assay, the system named is OV90. Kind of assay: Primary qHTS to identify gynecologic anti-cancer compounds using libraries of approved drugs and bioactive compounds (AID 1345084). Note: % is set by controls: 0 for no effect and ±100 for the full control effect; nearly all actives have a fitted effect of over 55% in size. To be noted: Gynecologic cancer cell panel viability, ATPlite luminescence, 48 h; series mostly up to 57.5 µM. In a few lines: as §1
The subject of a further assay is astro. Description: Drug repurposing screens with cells derived from glioblastoma tumor samples (AID 1345199). For activity, negative = cell killing: % is set by controls: 0 for no effect and ±100 for the full control effect. Note: nearly all actives have a fitted effect of over 40% in size. Note: potency is the fitted concentration of half-maximal effect. Particulars: viability, ATP luminescence, 48 h; series mostly up to 45.9 µM. In a few lines: as §2
Assay [2] addresses Nuclear receptor subfamily 1 group I member 2 (Rattus norvegicus) (UniProt Q9R1A7). Kind of assay: qHTS assay for small molecule activators of the rat pregnane X receptor (rPXR) signaling pathway (AID 651751; call rule not given here; note: 0% is about no effect). To be noted: rPXR reporter cells, luciferase (One-Glo), 24 h.
The nature of assay [3]: qHTS assay for small molecule activators of the human pregnane X receptor (PXR) signaling pathway (AID 720659; call rule not given here; note: 0% is about no effect).
Setting [4] is: at 108 µM (top of the series), tumour line B.
[5] abbreviates: at 108 µM (top of the series), tumour line D.
Setting [6] is: at 45.9 µM (top of the series), tumour line B.
Setting [7] is: at 45.9 µM (top of the series), tumour line D.

Chain of Nuclear receptor subfamily 1 group I member 2 (Rattus norvegicus) (Q9R1A7 whole entry, looked up): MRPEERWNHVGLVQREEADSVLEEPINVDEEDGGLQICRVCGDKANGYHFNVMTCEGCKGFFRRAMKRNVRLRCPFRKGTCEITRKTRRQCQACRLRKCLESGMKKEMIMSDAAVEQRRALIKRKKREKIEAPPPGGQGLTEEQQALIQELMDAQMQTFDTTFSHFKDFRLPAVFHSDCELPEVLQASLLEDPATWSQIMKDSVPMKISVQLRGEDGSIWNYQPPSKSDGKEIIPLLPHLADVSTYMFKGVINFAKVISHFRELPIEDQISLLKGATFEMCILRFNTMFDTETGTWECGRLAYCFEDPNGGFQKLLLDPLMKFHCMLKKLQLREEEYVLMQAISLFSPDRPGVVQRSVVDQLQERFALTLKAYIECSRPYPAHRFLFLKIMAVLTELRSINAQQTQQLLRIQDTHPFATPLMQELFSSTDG

On to `CCN(CC)CCc1c[nH]c2ccccc12`, for which the Potency result in the assay on WaGa, in the assay with C33A, with Es-2, with HeLa, in the assay on PA-1 and with Tov-21-G was “inactive” throughout. Besides, the Potency entry with Tov112D is “inactive”. Further, the compound was classed as inactive in the assay with CAOV3, in the assay on CASKI, in the assay with Hek293T, in the assay with JEG-3 and with SKOV3. Besides, the activity, negative = cell killing in assay [1] (setting [4]) is -10.6%; in assay [1] (setting [5]), -16.4%. Moreover, the Potency in assay [1] was 63.1 µM (active).

As to `CCN[C@@H](C)Cc1ccccc1`, the Potency entry in the assay with WaGa, in the assay with C33A, in the assay with Es-2, in the assay on HeLa, with OV90 and in the assay with PA-1 was “inactive” in each case. Moreover, the Potency entry in the assay with Tov-21-G and in the assay with Tov112D was “inactive” each time. For the same compound, the call in the assay on CASKI, with Hek293T, with JEG-3 and in the assay with SKOV3 was inactive. The activity, negative = cell killing was -6.22% in assay [1] (setting [4]) and -20.9% in assay [1] (setting [5]).

Regarding `CC(C)(C)NCC(O)c1ccccc1Cl` (centres undefined), the Potency entry in the assay on WaGa, with C33A, with Es-2, in the assay on HeLa, in the assay with PA-1 and with Tov-21-G was “inactive” each time. Further, the Potency result in the assay on Tov112D and in the assay on astro was “inactive” in each case. Also, the compound was called inactive with CAOV3, with CASKI, with Hek293T, in the assay on JEG-3 and in the assay on SKOV3. Besides, the activity, negative = cell killing in assay [1] (setting [6]) was -9.73%; in assay [1] (setting [7]), -4.92%.

Regarding `C#CC(O)(C=CCl)CC` (centres undefined), the Potency entry in the assay on WaGa, in the assay on C33A, in the assay on Es-2, with HeLa, with OV90 and in the assay with PA-1 was “inactive” each time. Besides, the Potency entry in the assay with Tov-21-G and with Tov112D was “inactive” throughout. Also, the compound was classed as inactive with CASKI, in the assay on Hek293T, in the assay with JEG-3 and with SKOV3.

Consider `CNCC(=O)c1ccc(O)c(O)c1`, for which the Potency result with WaGa, in the assay with C33A, in the assay with Es-2, with HeLa, in the assay with OV90 and in the assay with PA-1 was “inactive” throughout. Also, the Potency entry in the assay on Tov-21-G, with Tov112D and with astro was “inactive” in each case. The compound was classed as inactive in the assay on CAOV3, in the assay on CASKI, in the assay on Hek293T, with JEG-3 and in the assay on SKOV3. Also, the activity, negative = cell killing in assay [1] (setting [6]) was -11.2%; in [1] (setting [7]) it was -3.6%.

For `COc1cc(OC)c(OC)cc1C=O`, the Potency entry with WaGa, in the assay with C33A, in the assay on Es-2, in the assay with HeLa, in the assay on OV90 and with PA-1 was “inactive” each time. In addition, the Potency result in the assay on Tov-21-G, in the assay with Tov112D and in the assay with astro was “inactive” in each case. Besides, the call (with CAOV3; in the assay on CASKI; in the assay on Hek293T; with JEG-3; with SKOV3; in assay [3]) was inactive. Further, the activity, negative = cell killing in assay [1] (at 91.6 µM (top of the series), tumour line B) was -6.05%. Also, the max response in assay [2] was 5.78%.

For the compound `CCCOC(=O)c1cncn1C(C)c1ccccc1` (centres undefined), the Potency entry in the assay with WaGa, in the assay on C33A, with Es-2, in the assay with HeLa, with OV90 and in the assay with PA-1 was “inactive” throughout. In addition, the Potency entry in the assay with Tov-21-G and in the assay on Tov112D was “inactive” throughout. For the same compound, the result with CASKI, in the assay on Hek293T, in the assay on JEG-3 and with SKOV3 was inactive.

Consider `ClCCN1CCCC1`, for which the Potency result with WaGa, in the assay on C33A, in the assay on Es-2, with HeLa, in the assay on OV90 and with PA-1 was “inactive” each time. Moreover, the Potency result in the assay with Tov-21-G and in the assay with Tov112D was “inactive” throughout. Further, the compound was classed as inactive in the assay with CASKI, in the assay on Hek293T, in the assay with JEG-3 and in the assay on SKOV3.

Turning to `CC(C)c1c(CN(C)C(C)Cc2ccccc2)n(C)n(-c2ccccc2)c1=O` (centres undefined), the Potency result in the assay with WaGa, in the assay on C33A, with Es-2, with HeLa, in the assay with PA-1 and in the assay with Tov-21-G was “inactive” in each case. Moreover, the Potency result in the assay with Tov112D and with astro was “inactive” throughout. The outcome with CAOV3, with CASKI, in the assay on Hek293T, in the assay on JEG-3 and in the assay on SKOV3 was inactive. The activity, negative = cell killing in [1] (at 21.2 µM (top of the series), tumour line B) is -20.9%; in assay [1] (at 21.2 µM (top of the series), tumour line D), -18.5%. In addition, the Potency in [1] is 11.2 µM (active).
